Data reported in PubChem BioAssay (NCI).
The panel holds about 83,000 compounds, 20% with a hit somewhere; the sample as a whole holds those more often.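 Values shown are percent growth following 48 h exposure of cells in 96-well plates to a single concentration of compound; below 10 was considered active.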 Values without a mark were called inactive. Activity calls are given as the source filed them.

System: U251 CNS
Assay: NCI-60 one-dose screen, 48 h (100 = growth as untreated, 0 = no growth, -100 = all killed)
Details: 10 µM unless noted

Row | SMILES | growth
1 | Cc1ccc2c(C(C[N+](=O)[O-])c3ccco3)c(-c3ccccc3)[nH]c2c1 (stereo not drawn) | 25.8%
2 | NC(=O)c1cc(Br)ccc1NC(=O)/C=C/c1ccccc1 | 28.7%
3 | O=C1c2cccc3cccc(c23)C(=O)N1CCCCN1CCN(CCCCOc2ccc(-c3nc4ccc(N5CCOCC5)cc4[nH]3)cc2)CC1 | 74.6%
4 | Cc1cc(C)nc(SC2=C(Nc3cccc(Cl)c3)C(=O)N(Cc3ccccc3)C2=O)n1 | 78.5% [30 µM]
5 | CN(C)C(=S)N=Nc1c(O)[nH]c2ccccc12 | 17%
6 | O=C1/C(=C/c2ccc3c(c2)OCO3)SC(=S)N1CCc1ccc(O)cc1 | 102%
7 | N#Cc1cnn(-c2nc3c(Cl)cccc3s2)c1N | 88%
8 | Nc1ccn(-c2ccc(Br)cc2)c(=O)n1 | 104%
9 | Cc1ccc(C2=NN3C(C2)c2cc(Br)ccc2OC32CCN(Cc3ccccc3)CC2)o1 (stereo not drawn) | 96.3%
10 | COc1ccc(C(=O)COc2ccc(/C=C3\COc4ccc(OC)cc4C3=O)cc2)cc1 | 84.3%
11 | CCN(CC)c1ccc(-c2cc(-c3cc(OC)c(OC)c(OC)c3)nc(N3CCOCC3)c2C#N)cc1 | 36.7%
12 | Cn1cc(-c2nonc2-c2cn(C)c3ccc(F)cc23)c2ccccc21 | 23.5%
13 | COc1ccc(C(=O)COc2cccc(/C=C3\CSc4ccccc4C3=O)c2)cc1 | -86.7% (active)
14 | CCn1c(Cc2ccccc2Nc2c(Cl)cccc2Cl)nnc1SCC(=O)NN1C(=O)/C(=C/c2cc(OC)c(O)c(OC)c2)SC1=S | 31.5%
15 | O=C1c2ccccc2C(=O)c2c(N=Nc3[nH]c(=S)[nH]c3O)cccc21 | 12.8%
16 | C#CCOc1ccc2ncnc(N3CCC(NC(=O)CCl)CC3)c2c1 | 66.1% [8.25 µM]
17 | Cc1cc2c3ccccc3ccc2[n+]2ccccc12 | 6.05% (active)
18 | Cc1ccc(/C=C2\SC(=S)N(CC(=O)NCCCN3CCOCC3)C2=O)cc1 | 100%
19 | CC(=O)O[C@H]1[C@@H]2OC(=O)C(CSc3ccccc3)[C@@H]2C[C@H]2O[C@]2(C)CC/C=C(\C)CCC[C@@H]1C (stereo partly drawn) | 51.6%

Row | SMILES | growth
20 | Cc1cc2nc(NC(=O)CN3CCN(CCN4C(=O)c5cccc6cccc(c56)C4=O)CC3)sc2cc1C | 73.2%
21 | CC(=O)Oc1ccc(Cl)cc1CN(C(C)=O)C1CCCCC1 | 95.9%
22 | O=C(NCCN1CCOCC1)Nc1ccc(-c2cc3c(Nc4ccc(Oc5cccc(C(F)(F)F)c5)c(Cl)c4)ncnc3s2)cc1 | 0.383% (active)
23 | Cn1ccnc1C(=O)/C=C/c1ccccc1 | 25%
24 | Brc1ccc(-c2csc(Nc3ccccn3)n2)cc1 | 166%
25 | COc1ccc2c(c1)O/C(=C\c1cccc(OCC(=O)Nc3nc4c(s3)CCCC4)c1)C2=O | 73.1%
26 | C=CCSSC1N=CNc2nc[nH]c21 (stereo not drawn) | 70.2%
27 | COc1ccc(S(=O)(=O)N2CCCCCC2)cc1NC(=O)c1[nH]c(C)c2c1CCCCC2=O | 29.9%
28 | Cc1ccc(C(SCC(N)C(=O)O)(c2ccccc2)c2ccc(C)cc2)cc1 (stereo not drawn) | 7.96% (active)
29 | O=C(O)c1ccc(NC(=O)c2ccc(-c3cccc([N+](=O)[O-])c3)o2)cc1 | 96.8%
30 | CC1=CC(C)(C)Nc2ccc(Cc3ccc4c(c3)C(C)=CC(C)(C)N4)cc21 | 93.5%
31 | COc1ccc(C2CC(c3ccc4ccccc4c3)=NN2/C=C2\SC(=S)N(NC(=O)Cc3ccccc3Nc3c(Cl)cccc3Cl)C2=O)cc1 (stereo not drawn) | 16.1%
32 | Cn1c(NCCc2ccc(O)c(O)c2)nc2c1c(=O)n(Cc1ccc(Br)cc1)c(=O)n2C | 82.8%
33 | Cc1ccc2c(c1)C(=O)/C(=C/c1cccc(OCC(=O)c3ccc(Cl)cc3)c1)CS2 | 89.7%
34 | COC(=O)c1ccc(NC(=O)c2ccc(-c3cccc([N+](=O)[O-])c3)o2)cc1 | 100%
35 | COc1cc(C(=O)/C=C/c2cccnc2Nc2ccc(Cl)cc2)cc(OC)c1OC | -95.3% (active)
36 | Cc1cc(C)nc(SC2=C(Nc3cc(Cl)ccc3O)C(=O)N(Cc3ccccc3)C2=O)n1 | 87.5% [30 µM]
37 | CC(C)CSc1nc(N)nc2c1ncn2C1OC(CO)C(O)C1O (stereo not drawn) | 101%
38 | O=C1NC(=Nc2ccc(O)cc2)S/C1=C\c1cccc(Cl)c1 | 59.3%
